Compound activity deposited in PubChem BioAssay by The Scripps Research Institute Molecular Screening Center.
Shown is part of a subset that was picked to be rich in hits.
SF-1 inh: inhibitors of human SF-1, primary screen, cell-based, CHO-K1, Gal4-SF-1 LBD, luciferase luminescence. 0.55% of 65,000 active. Steroidogenic factor 1 (Homo sapiens), Q13285. CHO-K1 Gal4-SF-1 LBD luciferase reporter. inhibition, % at 10 µM;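 active means inhibition above the mean inhibition of all tested compounds plus 3 SD, cut at about 48% in these data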;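 further: 0% = SF-1 transfected cells with DMSO and 100% = mock-transfected cells lacking SF-1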
Starred values were filed as active, the others as inactive.

SMILES | SF-1 inh
Cc1cccc(NC(=O)CSc2nnc([C@@H](N)Cc3c[nH]c4ccccc34)o2)c1C | -12.8
Cc1ccc(-n2c(O)c(C=NC3CCCC3)c(=O)[nH]c2=O)c(C)c1 | -3.6
CC(=NCC1CCCO1)c1c(O)n(-c2ccc(Cl)cc2)c(=O)[nH]c1=O (configuration not stated) | 10.7
C[C@H]1CCC/C=C/C2C[C@H](O)CC2[C@H](O)/C=C/C(=O)O1 (some centres not stated) | 79.9*
CCn1c(=O)cc(OCC(=O)N2CCN(Cc3ccc4c(c3)OCO4)CC2)c2ccccc21 | 16.8
O=C(Cn1c2c(c(-c3ccccc3Cl)cc1=O)CCC2)N1CCC2(CC1)OCCO2 | 14.7
COc1cccc(C2=NOC(C(=O)N3CCC4(CC3)OCCO4)C2)c1 (configuration not stated) | -56.5
CCCCn1c(O)c(C(C)=Nc2cccc(C(=O)O)c2)c(=O)[nH]c1=O | -9.9
COc1cc(CN2CCN(c3cc(C)ccc3C)CC2)ccc1O | 66.8*
CCn1nc(-c2ccccc2)nc2c(=O)n(C)c(=O)nc1-2 | 95.4*
O=c1cccc2n1CC1CC2CN(C(c2cccc(F)c2)c2sc3ncnn3c2O)C1 (configuration not stated) | 2.1
O=c1[nH]c(=O)n(C2CCCCC2)c(O)c1C=NCCCn1ccnc1 | -8.9
COC(=O)CC1NC2CCCCC2NC1=O (configuration not stated) | -14.5
O=C(Cc1ccccc1)N1CCN(CC2CC=CCC2)CC1 (configuration not stated) | 11.6
Cc1cccc(N2C(=O)NC(=O)C3(Cc4cc(C)ccc4N(C)C3)C2=O)c1 (configuration not stated) | 4.4
